# PubChem BioAssay (Tox21)
# Inconclusive results are not listed. Where a call stands in place of a potency, no number is given. Where a structure was tested more than once in an assay, its records may differ in their call. Active and inactive are the calls of the source. Unless noted, calls follow the shape of the full dose curve.
# Tested on: not listed separately
# Experiment: cAMP Responsive Elements (CRE) small molecule antagonists, cell-based qHTS assay (AID 1963591; active = well fitted inhibition curve with a large enough effect in the signal ratio in the repeat runs, not every such curve was filed as active; the % refers to the signal ratio)
# Conditions: CRE-bla HEK293T, beta-lactamase FRET ratio; series mostly up to 92.4 µM
# Procedure, shortened: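 Beta-lactamase reporter read by FRET substrate (LiveBLAzer B/G) after 2 h at room temperature. CRE-bla HEK293T cells had received compound plus 0.25 uM (final) NKH477 for 3 h at 37 °C.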
row,Compound,Potency
1,ClC1=C(Cl)[C@]2(Cl)[C@@H]3[C@@H](Cl)[C@H](Cl)C[C@@H]3[C@@]1(Cl)C2(Cl)Cl,inactive
2,COP(=O)(OC)OC=C(Cl)Cl,inactive
3,CNC(=O)CSP(=S)(OC)OC,inactive
4,C=CCc1ccc(OC)cc1,inactive
5,COc1cc(OC)nc(NC(=O)NS(=O)(=O)c2ncccc2C(=O)N(C)C)n1,inactive
6,O=C(Cl)CCl,inactive
7,NC(=O)CF,inactive
8,CC(=[OH+])/C=C(/C)[O-].CC(=[OH+])/C=C(\C)[O-].CC(=[OH+])/C=C(\C)[O-].[Al],inactive
9,CC(C)(C)OOC(=O)c1ccccc1,inactive
10,COP(N)(=O)SC (configuration not stated),inactive
11,Cc1ccc([N+](=O)[O-])cc1C,inactive
12,NC(=O)O,inactive
13,Clc1cccc(Cl)c1,inactive
14,CC(COc1ccc(Oc2ccccc2)cc1)Oc1ccccn1 (configuration not stated),inactive
15,O=C(CBr)c1ccc(O)cc1,inactive
16,Cn1c(-c2ccccc2)cc(-c2ccccc2)[n+]1C,inactive

row,Compound,Potency
1,O=C1CCCN1,inactive
2,CCCCCCCCCCCCCCCC[N+](C)(C)C,inactive
3,O=S(=O)(O)OOS(=O)(=O)O,inactive
4,CCCCCCCCCCCCCl,inactive
5,COP(=S)(OC)SCN1C(=O)c2ccccc2C1=O,inactive
6,O=c1[nH]c(=O)n(Cl)c(=O)n1Cl,inactive
7,CCOP(OCC)OCC,inactive
8,OCC1CO1 (configuration not stated),inactive
9,CCOP(=S)(OCC)SCCSCC,inactive
10,COP(=S)(OC)Oc1ccc([N+](=O)[O-])cc1,inactive
11,COc1ccc2c3c1O[C@H]1[C@@H](O)C=C[C@H]4[C@@H](C2)N(C)CC[C@@]341,inactive
12,Oc1ccc(Cl)cc1Cc1ccccc1,inactive
13,C=C(Cl)CCl,inactive
14,Cc1ccc(Cl)c(O)c1,inactive
15,CCN(CC)N=O,inactive

# Target: Beta-2 adrenergic receptor (Homo sapiens) (UniProt P07550)
# Experiment: Adrenergic beta2 receptor (ADRB2) small molecule antagonists, cell-based qHTS assay (AID 1963592); also: nearly all actives have a fitted effect of over 50% in size; also: potency is read from the fitted curve at half-maximal effect
# Conditions: CHO-ADRB2 cells, isoproterenol-stimulated cAMP HTRF ratio, 0.5 h; series mostly up to 92.4 µM
# Procedure, shortened: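 Cells (CHO, stable ADRB2 overexpression) incubated 18-20hr at 37C; compounds added from DMSO; agonist mix (1nM isoproterenol, 100uM IBMX, 25uM Ro-20-1724) added; 0.5hr RT; d2-cAMP and anti-cAMP-cryptate added; 1hr RT; 665/615 nm read.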
# Chain of Beta-2 adrenergic receptor (Homo sapiens) (P07550 whole entry, looked up): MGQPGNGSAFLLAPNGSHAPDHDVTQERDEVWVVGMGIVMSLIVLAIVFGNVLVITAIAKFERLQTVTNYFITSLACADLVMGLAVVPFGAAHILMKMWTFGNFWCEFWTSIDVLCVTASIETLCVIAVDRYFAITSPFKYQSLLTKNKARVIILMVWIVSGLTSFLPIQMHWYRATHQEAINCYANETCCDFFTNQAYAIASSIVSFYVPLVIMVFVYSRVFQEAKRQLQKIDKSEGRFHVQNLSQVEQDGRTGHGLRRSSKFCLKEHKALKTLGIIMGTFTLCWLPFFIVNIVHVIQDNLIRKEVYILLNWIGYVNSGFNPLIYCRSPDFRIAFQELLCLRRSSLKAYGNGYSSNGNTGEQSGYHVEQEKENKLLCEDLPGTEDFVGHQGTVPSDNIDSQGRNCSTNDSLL
row,Compound,Potency
1,O=C(NCc1cccnc1)Nc1ccc([N+](=O)[O-])cc1,inactive
2,ClC1=C(Cl)[C@]2(Cl)[C@@H]3[C@@H](Cl)[C@H](Cl)C[C@@H]3[C@@]1(Cl)C2(Cl)Cl,inactive
3,COP(=O)(OC)OC=C(Cl)Cl,inactive
4,CNC(=O)CSP(=S)(OC)OC,inactive
5,CCOP(=O)(O)OCC (tested in a mixture with another compound),inactive
6,CC(C)OC(=O)Nc1cccc(Cl)c1,inactive
7,C=CCc1ccc(OC)cc1,inactive
8,COc1cc(OC)nc(NC(=O)NS(=O)(=O)c2ncccc2C(=O)N(C)C)n1,inactive
9,O=C(Cl)CCl,inactive
10,NC(=O)CF,inactive
11,CC(=[OH+])/C=C(/C)[O-].CC(=[OH+])/C=C(\C)[O-].CC(=[OH+])/C=C(\C)[O-].[Al],inactive
12,Cc1ccc(CCl)cc1,inactive
13,CC(C)(C)OOC(=O)c1ccccc1,inactive
14,COP(N)(=O)SC (configuration not stated),inactive
15,Cc1ccc([N+](=O)[O-])cc1C,inactive
16,NC(=O)O,inactive
17,Clc1cccc(Cl)c1,inactive
18,CC(COc1ccc(Oc2ccccc2)cc1)Oc1ccccn1 (configuration not stated),inactive

row,Compound,Potency
1,O=C(CBr)c1ccc(O)cc1,inactive
2,Cn1c(-c2ccccc2)cc(-c2ccccc2)[n+]1C,inactive
3,O=C1CCCN1,inactive
4,CCCCCCCCCCCCCCCC[N+](C)(C)C,inactive
5,O=S(=O)(O)OOS(=O)(=O)O,inactive
6,CCCCCCCCOC(=O)c1ccccc1C(=O)OCCCCCCCC,inactive
7,CCCCCCCCCCCCCl,inactive
8,COP(=S)(OC)SCN1C(=O)c2ccccc2C1=O,inactive
9,O=c1[nH]c(=O)n(Cl)c(=O)n1Cl,inactive
10,CCOP(OCC)OCC,inactive
11,OCC1CO1 (configuration not stated),inactive
12,CCOP(=S)(OCC)SCCSCC,inactive
13,COP(=S)(OC)Oc1ccc([N+](=O)[O-])cc1,inactive
14,COc1ccc2c3c1O[C@H]1[C@@H](O)C=C[C@H]4[C@@H](C2)N(C)CC[C@@]341,inactive
15,Oc1ccc(Cl)cc1Cc1ccccc1,61.9 µM (active) and inactive
16,Cc1ccc(Cl)c(O)c1,inactive
17,CCN(CC)N=O,inactive

# Target: Beta-2 adrenergic receptor (Homo sapiens) (UniProt P07550)
# Experiment: Adrenergic beta2 receptor (ADRB2) small molecule agonists, cell-based qHTS assay (AID 1963593);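 also: CHO cells stably overexpressing human ADRB2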
# Conditions: CHO-ADRB2 cells, cAMP HTRF, 30 min; series mostly up to 92.4 µM
# Procedure, shortened: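 CHO cells stably over-expressing ADRB2 were plated overnight at 37C, then dosed with compounds plus a stimulation mix containing 100uM IBMX and 25uM Ro-20-1724 for 0.5hr at room temperature. cAMP was measured by HTRF competition, 1hr.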
row,Compound,Potency
1,ClC1=C(Cl)[C@]2(Cl)[C@@H]3[C@@H](Cl)[C@H](Cl)C[C@@H]3[C@@]1(Cl)C2(Cl)Cl,inactive
2,COP(=O)(OC)OC=C(Cl)Cl,inactive
3,CNC(=O)CSP(=S)(OC)OC,inactive
4,CCOP(=O)(O)OCC (tested in a mixture with another compound),inactive
5,CC(C)OC(=O)Nc1cccc(Cl)c1,inactive
6,COc1cc(OC)nc(NC(=O)NS(=O)(=O)c2ncccc2C(=O)N(C)C)n1,inactive
7,O=C(Cl)CCl,inactive
8,Cc1ccc(CCl)cc1,inactive
9,CC(C)(C)OOC(=O)c1ccccc1,inactive
10,COP(N)(=O)SC (configuration not stated),inactive
11,Cc1ccc([N+](=O)[O-])cc1C,inactive
12,Clc1cccc(Cl)c1,inactive
13,O=C(CBr)c1ccc(O)cc1,inactive
14,Cn1c(-c2ccccc2)cc(-c2ccccc2)[n+]1C,inactive
15,O=C1CCCN1,inactive
16,CCCCCCCCCCCCCCCC[N+](C)(C)C,inactive
17,O=S(=O)(O)OOS(=O)(=O)O,inactive
18,CCCCCCCCOC(=O)c1ccccc1C(=O)OCCCCCCCC,inactive
19,CCCCCCCCCCCCCl,inactive
20,COP(=S)(OC)SCN1C(=O)c2ccccc2C1=O,inactive
21,OCC1CO1 (configuration not stated),inactive
22,CCOP(=S)(OCC)SCCSCC,inactive
23,COP(=S)(OC)Oc1ccc([N+](=O)[O-])cc1,inactive
24,COc1ccc2c3c1O[C@H]1[C@@H](O)C=C[C@H]4[C@@H](C2)N(C)CC[C@@]341,inactive
25,Oc1ccc(Cl)cc1Cc1ccccc1,inactive
26,C=C(Cl)CCl,inactive
